Values without a mark were called inactive. Active and inactive are the calls of the source.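 How the source made its calls: active means activity change under -35% in any replicate well, with more than 20 beads read in that well; inactive means the rest.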
What follows are molecules tested against Caspase recruitment domain-containing protein 9 (Homo sapiens) + E3 ubiquitin-protein ligase TRIM62 (Homo sapiens) (UniProt Q9H257+Q9BVG3) (assay: CARD9/TRIM62 protein interaction inhibitors – cell lysate, HEK293FT lysates, Luminex bead ELISA, primary screen (AID 1259341;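 further: PE anti-Flag signal of Flag-CARD9 captured by myc-TRIM62 beads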)). Details: PE fluorescence, hits give low values, concentration not given here.
Chain of Caspase recruitment domain-containing protein 9 (Homo sapiens) + E3 ubiquitin-protein ligase TRIM62 (Homo sapiens) (Q9BVG3 whole entry, looked up, the tested form may be a part): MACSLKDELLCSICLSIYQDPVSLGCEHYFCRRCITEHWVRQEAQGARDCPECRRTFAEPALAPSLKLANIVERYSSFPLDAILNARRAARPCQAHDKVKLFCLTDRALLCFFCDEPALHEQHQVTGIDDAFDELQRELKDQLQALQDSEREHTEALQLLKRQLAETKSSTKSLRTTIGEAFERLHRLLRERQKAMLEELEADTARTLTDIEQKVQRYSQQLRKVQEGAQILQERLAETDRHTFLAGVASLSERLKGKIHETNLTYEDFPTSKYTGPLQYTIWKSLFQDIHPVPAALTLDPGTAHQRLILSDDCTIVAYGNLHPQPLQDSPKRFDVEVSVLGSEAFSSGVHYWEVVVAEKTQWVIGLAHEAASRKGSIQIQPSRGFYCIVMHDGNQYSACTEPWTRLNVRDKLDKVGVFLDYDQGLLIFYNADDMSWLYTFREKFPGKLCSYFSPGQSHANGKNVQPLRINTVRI
Chain of Caspase recruitment domain-containing protein 9 (Homo sapiens) + E3 ubiquitin-protein ligase TRIM62 (Homo sapiens) (Q9H257 whole entry, looked up, the tested form may be a part): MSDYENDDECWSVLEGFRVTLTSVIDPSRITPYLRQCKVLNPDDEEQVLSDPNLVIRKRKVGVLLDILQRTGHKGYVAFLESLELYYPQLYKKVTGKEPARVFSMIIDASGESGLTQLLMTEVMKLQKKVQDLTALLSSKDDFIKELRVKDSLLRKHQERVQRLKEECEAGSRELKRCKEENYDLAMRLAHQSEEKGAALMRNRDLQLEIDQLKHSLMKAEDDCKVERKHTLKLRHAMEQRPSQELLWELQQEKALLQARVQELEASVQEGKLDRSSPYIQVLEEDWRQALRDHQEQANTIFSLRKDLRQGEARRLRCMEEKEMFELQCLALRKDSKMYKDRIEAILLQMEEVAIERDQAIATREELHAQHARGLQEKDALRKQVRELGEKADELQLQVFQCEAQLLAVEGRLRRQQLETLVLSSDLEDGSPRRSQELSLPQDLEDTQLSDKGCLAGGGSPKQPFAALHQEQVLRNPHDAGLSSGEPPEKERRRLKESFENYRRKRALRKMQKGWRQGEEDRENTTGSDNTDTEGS

Compound | activity change, negative = inhibition
Cc1ccc(C(=O)Nc2ccc(N3CCC(C(N)=O)(N4CCCCC4)CC3)c(C(=O)O)c2)cc1 | -42.4%
O=C(Nc1nccs1)c1cc(-c2ccco2)nc2ccccc12 | -0.894%
C[C@H](CO)N1C[C@H](C)[C@@H](CN(C)C(=O)C2CCCCC2)OCCCC[C@H](C)Oc2ccc(NS(=O)(=O)c3ccccc3)cc2C1=O | 6.21%
N#CCSc1nc2c(c(=O)n1Cc1ccco1)C1(CCCC1)Cc1ccccc1-2 | -5.29%
O=S(=O)(c1ccc(F)cc1)N1CN(Cc2ccco2)c2nc3ccccc3nc21 | 26.6%
O=S(=O)(Nc1nccs1)c1ccc(-n2cccc2)cc1 | 3.9%
NC(=O)C1(N2CCCCC2)CCN(c2ccc(NC(=O)c3ccccc3F)cc2C(=O)O)CC1 | -30%
Cc1nc(C)c(C(=O)Nc2ncc([N+](=O)[O-])s2)o1 | -6.18%
O=C(O)c1ccccc1/C=N/NC(=O)c1cc(-c2ccco2)nc2ccccc12 | -9.37%
N#Cc1c2c(c(NCc3ccco3)n3c1nc1ccccc13)CCC2 | 5.44%
CN1C(=O)C(c2ccccc2[N+](=O)[O-])C(=O)c2ccccc21 (stereo unspecified) | 3.98%
CC(CCc1ccco1)N(C)S(=O)(=O)c1ccc2[nH]c(=O)ccc2c1 (stereo unspecified) | 3.38%
O=[N+]([O-])c1ccc2cc[nH]c2c1 | 7.88%
O=C(COC(=O)c1cc(-c2ccco2)nc2ccccc12)NCc1ccc2c(c1)OCO2 | 3.18%
Cc1ccc2cc(CN(Cc3ccco3)S(C)(=O)=O)c(=O)[nH]c2c1 | 5.89%
O=C1NC(c2ccc(Br)cc2)Nc2sc3c(c21)CCC3 (stereo unspecified) | -3.86%
Cc1noc(CN(C)C(=O)c2cc(-c3ccco3)nc3c(C)c(Cl)ccc23)n1 | -1.57%
COCC(=O)n1nc(-c2ccco2)nc1NCc1cccs1 | -2.31%

Compound | activity change, negative = inhibition
NC(=O)C1(N2CCCCC2)CCN(c2ncc(NC(=O)c3cccs3)cc2C(=O)O)CC1 | -9.12%
Cc1ccc(C(=O)Nc2cnc(N3CCC(C(N)=O)(N4CCCCC4)CC3)c(C(=O)O)c2)cc1 | -51.3% (active)
O=C1C=C(c2ccccc2)Nc2ccccc2N1 | 2.64%
Cc1cncc(-c2ccc(S(N)(=O)=O)cc2F)c1 | -3.94%
COCCC(=O)N1CCCC2(CCN(CCN3CCCC3)C2=O)C1 (stereo unspecified) | -7.49%
CCSCCNC(=O)c1cncc(Br)c1 | 0.232%
O=C(Nc1ccc2oc(-c3cccnc3)nc2c1)c1ccc2c(c1)OCCO2 | 4.18%
Cn1cccc1CNCCCSc1ncccn1 | 1.41%
C=CCNc1ncnc2c1CCN(C(=O)c1ccc(CSC)o1)CC2 | 2.9%
Cc1ccsc1[C@@H]1CCN(Cc2ccc(-c3ccn[nH]3)o2)C[C@H]1O | 0.0372%
O=C(CN1CCOC1=O)N1CCC2(CCC(=O)N(CCCn3ccnc3)C2)CC1 | -6.82%
N#Cc1c(-c2ccco2)cc(-c2cccnc2)nc1N | 0.372%
O=C1c2ccccc2S(=O)(=O)N1Cc1cccc(S(=O)(=O)N2CCOCC2)c1 | 5.11%
CCN(CCNC(=O)C1CCN(S(=O)(=O)c2c(C)noc2C)CC1)c1ccccc1 | -0.84%
C[C@H](CO)N1C[C@H](C)[C@@H](CN(C)C(=O)C2CCCCC2)OCCCC[C@H](C)Oc2ccc(NS(=O)(=O)c3ccc(F)cc3)cc2C1=O | 9.27%
O=[N+]([O-])c1ccc2nn(Cc3ccccc3)cc2c1 | 16.2%
C[C@H](CO)N1C[C@H](C)[C@@H](CN(C)CC2CCCCC2)OCCCC[C@H](C)Oc2ccc(NS(=O)(=O)c3ccccc3)cc2C1=O | 7.12%
O=C(COC(=O)c1ccc(F)cc1F)Nc1ncccn1 | -18.2%
